Molecules are shown by their SMILES. Activity calls are given as the source filed them. A call without a number means that no potency is given here. Calls follow the shape of the dose curve; as a rule, active = well fitted activation curve with a large enough effect; inconclusive = small, poorly fitted or top-dose-only effect; inactive = no such curve, though single readings can be large or run the other way.
Potency is read from the fitted curve at half-maximal effect.

The experiment can be described thus: Confirmatory qHTS for Identification of Small Molecule Activators of Huntingtin-Antisense Promoter Activity. The conditions noted are these: HEK293 HTT-AS promoter firefly luciferase reporter, 24 h; series mostly up to 57.5 µM. The gist of the method:
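Activity normalized between vehicle control (0%) and zero RLU (-100%) from firefly luminescence (Dual-Glo). Compounds, up to 57.5 uM final, incubated 24 h at 37C on HEK293 reporter cells plated 24 h earlier.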
(In general: Quantitative high-throughput screening tests each substance at several concentrations.)
Turning to `CCSc1ncc(Cl)c(C(=O)Nc2ccc(S(=O)(=O)N3CCCCC3)cc2)n1`, the Potency entry is “inactive”.
Under `COc1cc(Cn2c(=O)oc3ccc(C)cc32)ccc1OCCC(C)C` stands “inactive”; under `CC(C)[C@H](C(=O)Nc1ccc(C(=O)NO)cc1)c1ccccc1`, 1.9 µM (active).
Consider `CCOC(=O)c1cc(-c2ccccc2)n(CCCC(=O)Nc2ccc(CC)cc2)c1C`, for which the Potency entry was “inactive”.
Under `CCN(C(=O)C1CCC(CNS(=O)(=O)c2cccc3nsnc23)CC1)c1ccccc1` (centres undefined) stands “inactive”.
The result for `Cc1ccc(Cl)cc1-n1ncc2c(NC3CCCCC3)ncnc21` reads “inactive”; that for `COc1ccc(C2=CC(c3ccc(F)cc3)n3ncc(C(=O)Nc4ccc(C)cc4)c3N2)cc1` (centres undefined), “inactive”.
Under `COc1ccc(CNS(=O)(=O)c2ccc(N3CCCCS3(=O)=O)cc2)cc1` stands “inactive”; under `Cn1c(=O)n(C)c2cc(NS(=O)(=O)c3ccc(F)cc3)ccc21`, “inactive”; under `CCCC(=O)c1ccc(OC(=O)c2c(-c3ccccc3Cl)noc2C)cc1`, “inactive”.
Regarding `CCc1ccc(NS(=O)(=O)c2c(C)nc3sc(CC)nn3c2=O)cc1`, the Potency entry was “inactive”.
For the compound `COc1ccc(OC2CCN(S(=O)(=O)c3ccc(OC)cc3)CC2)cc1`, the Potency result is “inactive”.
In the case of `O=C(CCNS(=O)(=O)c1ccc2c(c1)CCN2C(=O)C1CC1)N1CCN(c2ccc(F)cc2)CC1`, the Potency entry is “inactive”.
For the compound `CCc1cccc(C)c1NC(=O)CCCN1C(=O)C(c2ccccc2)Oc2cccnc21` (centres undefined), the Potency entry is “inactive”.
The result for `Cc1oc(-c2ccc(C(=O)NCc3ccccc3F)cc2)nc1COc1ccccc1` reads “inactive”; that for `CC(C)(C)C(=O)NCCc1nc2ccccc2n1CCCCOc1ccccc1`, “inactive”; that for `Cc1ccc(C)c(NC(=O)Cn2c(=O)oc3cc(S(=O)(=O)NCc4ccccc4)ccc32)c1`, “inactive”.
The result for `Cc1cc(C)c(S(=O)(=O)NCCc2csc3nc(-c4ccc(Cl)cc4)nn23)c(C)c1` reads “inactive”; that for `CC(=O)C1=C(c2ccc(Cl)c(Cl)c2)N(C(C)=O)n2c(C)nnc2S1`, “inactive”.
As to `CCOC(=O)C1CCC(CN(Cc2c(Cl)cccc2Cl)S(=O)(=O)c2ccc(Cl)cc2)CC1` (centres undefined), the Potency result is “inactive”.
Turning to `CCn1cc(C(=O)N2CCN(c3ccc(C)cc3)C(C)C2)c(=O)c2cc(S(=O)(=O)N3CCCC3)ccc21` (centres undefined), the Potency entry was “inactive”.
The result for `CSc1cccc(NC(=O)C2CCN(C(=O)c3cnn(-c4ccccc4)c3-n3cccc3)CC2)c1` reads “inactive”.
Under `CCc1ccccc1-n1c(SCC(=O)Nc2ccc(C)cc2)nc2n[nH]c(C)c2c1=N` stands “inactive”; under `COc1cccc(NC(=O)CN2CCCN(S(=O)(=O)c3ccc(Br)cc3)CC2)c1`, “inactive”.
Under `CCOC(=O)C1CCC(CN(Cc2ccccc2)S(=O)(=O)c2ccc(Cl)cc2)CC1` (centres undefined) stands “inactive”.
For the compound `C#C[C@]1(O)CC[C@H]2[C@H]3CCc4cc(OC)ccc4[C@H]3CC[C@@]21C`, the Potency entry was “inactive”.
The result for `O=C(CCn1cnc2onc(-c3ccc(F)cc3)c2c1=O)Nc1ccc(F)c(Cl)c1` reads “inactive”.
Consider `COCCNc1nc2c(c(=O)n(C)c(=O)n2C)n1Cc1c(F)cccc1Cl`, for which the Potency result is “inactive”.
Under `CCOc1ccc(-n2ccnc2SCC(=O)Nc2cc(C)ccc2C)cc1` stands “inactive”.
Under `CCc1ccc2oc(C(=O)NCCc3ccc(OC)c(OC)c3)cc(=O)c2c1` stands “inactive”.
`Cc1cccc(Cn2c(SCc3ccc(C(=O)N4CCCCCC4)cc3)nc3ccncc32)c1`: the Potency entry was “inactive”.
The result for `CCOc1ccc(S(=O)(=O)NCCc2sc3nc(-c4ccc(C)cc4)nn3c2C)cc1` reads “inactive”.
The result for `CCC(=O)C1=C(c2cccc([N+](=O)[O-])c2)N(C(=O)CC)n2c(nnc2C2CCCCC2)S1` reads “inactive”.
With `Cc1ccc(-n2ncc3c(N(C)Cc4ccccc4)ncnc32)cc1`, the Potency is 0.213 µM (active).
With `CC(C)(C)c1ccc(C(=O)Nc2ccc3c(c2)CCCN3C(=O)c2cccs2)cc1`, the Potency result is “inactive”.
For `Cc1ccc(Cl)cc1N1CCN(C(=O)Cn2cnc3nc4c(cc3c2=O)CCCC4)CC1`, the Potency entry is “inactive”.
Under `CCOCCCNC(=O)c1c[nH]c2ccc(S(=O)(=O)N(C)c3ccc(Cl)cc3F)cc2c1=O` stands “inactive”; under `COc1ccc(N2CCN(C(CNC(=O)C(=O)NCc3ccc(C)cc3)c3cccnc3)CC2)cc1` (centres undefined), “inactive”.
The result for `COc1ccc(CNC(=O)c2oc3c(c2C)-c2nn(Cc4ccccc4Cl)cc2CC3)cc1` reads “inactive”.

(Values after PubChem BioAssay AID1508622 (National Center for Advancing Translational Sciences (NCATS), 2021).)
